Values without a mark were called inactive. Results filed as inconclusive are left out. Entries that show only a call come without a potency. Calls of active or inactive are those of the source. Unless noted, the call rests on the fitted dose curve; in most records, active means well fitted curve in the direction sought with a large enough effect in the repeat runs; inconclusive means weak or mixed curves; inactive means no such curve, though single readings can be large; an effect the other way counts as inactive or inconclusive.
Columns and labels:
[1] = qHTS assay to identify small molecule antagonists of the TGF-beta/Smad signaling pathway - cell viability counter screen (AID 1346824); further: nearly all actives have a fitted effect of over 50% in size
In short: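 SBE-bla HEK 293T cells were plated overnight at 37 C, then given compounds in DMSO plus TGF-beta1 (added as 0.25 ng/mL solution) for 5 hr. After the bla read, CellTiter-Glo was added to the same wells and luminescence read after 30 min at room temperature.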

[2] = Human pregnane X receptor (PXR) small molecule agonists, qHTS cell viability counter screen (AID 1346977); further: nearly all actives have a fitted effect of over 50% in size
In short: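 Cytotoxicity counter screen run in the same wells as the PXR luciferase assay, using PXR-Luc HepG2 cells in charcoal-stripped serum medium. Viability: CellTiter-Fluor fluorescence after 24hr compound treatment.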

[3] = Caspase-3/7 induction in HepG2 cells by small molecules, qHTS assay (AID 1346978); further: nearly all actives have a fitted effect of over 15% in size
In short: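 Wild-type HepG2 cells (2,000/well) were settled 5 h at 37 C, 5% CO2, then exposed to compounds in DMSO for 17 h. Caspase-3/7 activity was read by luminescence 30 min after adding Caspase-Glo 3/7 reagent at room temperature.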

[4] = Caspase-3/7 induction in CHO-K1 cells by small molecules, qHTS cell viability counter screen (AID 1346979); further: nearly all actives have a fitted effect of over 35% in size
In short: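 Cytotoxicity counter screen run in parallel with the caspase-3/7 assay: CHO-K1 cells, 16hr compound treatment at 37C, then CellTiter-Fluor for 1hr before fluorescence reading.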

[5] = Caspase-3/7 induction in CHO-K1 cells by small molecules, qHTS assay (AID 1346980); further: nearly all actives have a fitted effect of over 15% in size
In short: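 Wild-type cells were seeded at 1,500 per well and settled 5 hr at 37 C, 5% CO2, then exposed to DMSO-dissolved compounds for 17 hr. Caspase-Glo 3/7 reagent was added, and luminescence was read after 30min at room temperature.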

[6] = target: Nuclear receptor subfamily 1 group I member 2 (Homo sapiens) (UniProt O75469); experiment: Human pregnane X receptor (PXR) small molecule agonists, qHTS assay (AID 1346982); further: nearly all actives have a fitted effect of over 35% in size
In short: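 Reporter HepG2 cells expressing PXR-Luc are cultured in charcoal-stripped FBS (5%), treated with compounds for 24 hr at 37 C, and assayed by ONE-Glo luminescence after 30 min at room temperature.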

[7] = target: Nuclear receptor subfamily 1 group I member 2 (Rattus norvegicus) (UniProt Q9R1A7); experiment: Rat pregnane X receptor (rPXR) activation by small molecules, qHTS assay (AID 1346983); conditions: rPXR luciferase reporter cells, One-Glo luminescence, 24 h; max activation: stronger effect = higher value; further: nearly all actives have a fitted effect of over 20% in size
In short: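 Cell-based rPXR luciferase reporter assay, 2,000 cells per well, rested 5hr at 37 C before compound addition in DMSO, then 24 hr at 37 C. One-Glo reagent was added and luminescence read after 30 min at room temperature.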

[8] = target: Nuclear receptor subfamily 1 group I member 2 (Homo sapiens) (UniProt O75469); experiment: CYP3A4 induction through human pregnane X receptor (PXR) by small molecules, qHTS assay (AID 1346984); further: nearly all actives have a fitted effect of over 40% in size
In short: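 Induction measured in HepG2-based DPX-2 cells co-expressing human PXR and a CYP3A4 promoter-driven luciferase. After a 24-hour compound exposure, cells received CYP3A4 luciferin substrate at 3uM final for 3 hours, and light output was then recorded.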

[9] = target: Nuclear receptor subfamily 1 group I member 2 (Homo sapiens) (UniProt O75469); experiment: Human pregnane X receptor (PXR) activation by small molecules, qHTS assay (AID 1346985); further: nearly all actives have a fitted effect of over 40% in size
In short: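 DPX-2 cells (HepG2 co-transfected with a PXR response element and a CYP3A4-promoter luciferase construct) were seeded at 2,000 per well, rested 5 hr at 37C, then exposed to DMSO-dissolved compounds for 24 hr. Activation was read as luciferase luminescence.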

[10] = target: Cytochrome P450 2D6 (Homo sapiens) (UniProt P10635); experiment: Cytochrome P450 Family 2 Subfamily D Member 6 (CYP2D6) small molecule antagonists: luciferase reporter qHTS assay (AID 1671196); further: nearly all actives have a fitted effect of over 50% in size; further: potency means the concentration at half of the fitted maximal effect
In short: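 Test chemicals meet CYP2D6 plus proluciferin substrate (10 min, RT); NADPH regenerating solution then drives turnover for 1 h. Detection reagent halts the reaction; luminescence measured after 20 min.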

[11] = target: Cytochrome P450 2C19 (Homo sapiens) (UniProt P33261); experiment: Cytochrome P450 Family 2 Subfamily C Member 19 (CYP2C19) small molecule antagonists: luciferase reporter qHTS assay (AID 1671197); further: nearly all actives have a fitted effect of over 65% in size; further: potency means the concentration at half of the fitted maximal effect
In short: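 Relative luminescence units recorded 20 min after the detection reagent stopped a 1 h, 37C CYP2C19 reaction on proluciferin substrate, which was started by NADPH regeneration following 10 min room-temperature compound preincubation; ketoconazole positive control.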

[12] = target: Cytochrome P450 1A2 (Homo sapiens) (UniProt P05177); experiment: Cytochrome P450 Family 1 Subfamily A Member 2 (CYP1A2) small molecule antagonists: luciferase reporter qHTS assay (AID 1671199); further: nearly all actives have a fitted effect of over 50% in size; further: potency means the concentration at half of the fitted maximal effect
In short: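 Steps: enzyme-substrate mix dispensed; test compounds and furafylline control pinned in; 10 min room temperature; NADPH regeneration solution added, 1 h; reaction stopped with luciferin detection reagent; luminescence read after 20 min.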

[13] = target: Voltage-gated inwardly rectifying potassium channel KCNH2 (Homo sapiens) (UniProt Q12809); experiment: Human Ether-a-go-go-Related Gene (hERG) channel small molecule antagonists: fluorescence cell-based qHTS assay (AID 1671200)
In short: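 Fluorescence at 540 nm emission (480 nm excitation) was recorded kinetically for 2 min at 1-second intervals once the thallium-containing stimulus reached cells previously loaded with FluxOR II dye.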

[14] = target: Cytochrome P450 3A4 (Homo sapiens) (UniProt P08684); experiment: Cytochrome P450 Family 3 Subfamily A Member 4 (CYP3A4) small molecule antagonists: luciferase reporter qHTS assay (AID 1671201)
In short: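 qHTS, 1536-well. CYP3A4 + proluciferin substrate, cpd 10 min RT → NADPH regen 1 h RT → detection reagent 20 min → luminescence (RLU). Ketoconazole positive control.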

[15] = qHTS assay to identify small molecule agonists of the TGF-beta/Smad signaling pathway (AID 1346859; active means well fitted activation curve with a large enough effect in the signal ratio in the repeat runs, not every such curve was filed as active; the % refers to the signal ratio; further: series mostly up to about 77 µM)
In short: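 Reporter line: HEK 293T with stably integrated SBE-controlled beta-lactamase. Compound exposure lasts 5 hr at 37 C and 5% CO2; substrate loading follows for 2 hr at room temperature, with emission read at 460 and 530 nm.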

[16] = target: Thyrotropin-releasing hormone receptor (Homo sapiens) (UniProt P34981); experiment: qHTS assay to identify small molecule agonists of the thyrotropin-releasing hormone receptor (TRHR) signaling pathway (AID 1346891; calls by dose curve;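 further: HEK293 cells expressing TRHR with calcium dye readout; series mostly up to about 58 µM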)
In short: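 Cells: TRHR-Hek293, seeded and incubated 18 h. Dye loading: 2 h at 37 °C. Compound added from DMSO stock by pin tool. Read-out: kinetic calcium fluorescence over 3 min.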

[17] = Caspase-3/7 induction in HepG2 cells by small molecules, qHTS cell viability counter screen (AID 1346981); further: series mostly up to about 92 µM; nearly all actives have a fitted effect of over 30% in size
In short: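 In this quantitative HTS counter screen, compounds delivered in DMSO were left on unmodified HepG2 cells for 16 hr at 37 C. Viability was then determined fluorometrically with CellTiter-Fluor, in parallel with caspase-3/7 induction in the same wells.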

[18] = target: Cytochrome P450 2C9 (Homo sapiens) (UniProt P11712); experiment: Cytochrome P450 Family 2 Subfamily C Member 9 (CYP2C9) small molecule antagonists: luciferase reporter qHTS assay (AID 1671198); further: nearly all actives have a fitted effect of over 50% in size; further: potency means the concentration at half of the fitted maximal effect
In short: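 CYP2C9 activity was measured with a P450-Glo proluciferin substrate. Enzyme–substrate mix was held with compound for 10 min at room temperature, then NADPH regeneration solution was added for 1 h at 37C. Luciferin product was read as luminescence.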

[19] = target: Thyrotropin-releasing hormone receptor (Homo sapiens) (UniProt P34981); experiment: qHTS assay to identify small molecule antagonists of the thyrotropin-releasing hormone receptor (TRHR) signaling pathway (AID 1346877; active means well fitted inhibition curve with a large enough effect in the repeat runs, not every such curve was filed as active; further: series mostly up to about 51 µM)
In short: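 Kinetic fluorescence (3 min, 1 s resolution) following stimulation with TRH at 1 nM final; HEK293 cells bearing human TRHR; 5 min compound preincubation at RT; concentration-response over 15 points, triplicates.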

[20] = qHTS assay to identify small molecule agonists of the TGF-beta/Smad signaling pathway - cell viability counter screen (AID 1346829); further: top concentration of the series differs between compounds; nearly all actives have a fitted effect of over 45% in size
In short: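 Tox21 qHTS format: SBE-bla HEK 293T cells treated with DMSO-dissolved compounds for 5 hr; CellTiter-Glo luminescence after 30 min at room temperature.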

Sequence of Cytochrome P450 2C19 (Homo sapiens) (P33261 whole entry, looked up): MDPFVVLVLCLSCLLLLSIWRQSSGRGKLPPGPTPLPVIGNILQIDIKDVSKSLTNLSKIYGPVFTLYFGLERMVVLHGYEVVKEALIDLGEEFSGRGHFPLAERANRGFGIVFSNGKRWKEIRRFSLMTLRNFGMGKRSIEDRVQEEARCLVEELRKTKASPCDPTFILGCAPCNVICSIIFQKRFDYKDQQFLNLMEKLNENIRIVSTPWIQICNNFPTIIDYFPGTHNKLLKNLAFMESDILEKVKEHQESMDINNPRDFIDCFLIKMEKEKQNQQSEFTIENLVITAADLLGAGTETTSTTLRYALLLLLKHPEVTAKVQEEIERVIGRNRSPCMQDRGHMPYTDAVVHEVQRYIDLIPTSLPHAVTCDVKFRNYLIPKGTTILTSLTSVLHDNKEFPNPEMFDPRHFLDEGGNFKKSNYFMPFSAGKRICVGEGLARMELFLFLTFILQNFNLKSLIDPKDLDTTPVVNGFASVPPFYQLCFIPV
Sequence of Voltage-gated inwardly rectifying potassium channel KCNH2 (Homo sapiens) (Q12809 whole entry, looked up): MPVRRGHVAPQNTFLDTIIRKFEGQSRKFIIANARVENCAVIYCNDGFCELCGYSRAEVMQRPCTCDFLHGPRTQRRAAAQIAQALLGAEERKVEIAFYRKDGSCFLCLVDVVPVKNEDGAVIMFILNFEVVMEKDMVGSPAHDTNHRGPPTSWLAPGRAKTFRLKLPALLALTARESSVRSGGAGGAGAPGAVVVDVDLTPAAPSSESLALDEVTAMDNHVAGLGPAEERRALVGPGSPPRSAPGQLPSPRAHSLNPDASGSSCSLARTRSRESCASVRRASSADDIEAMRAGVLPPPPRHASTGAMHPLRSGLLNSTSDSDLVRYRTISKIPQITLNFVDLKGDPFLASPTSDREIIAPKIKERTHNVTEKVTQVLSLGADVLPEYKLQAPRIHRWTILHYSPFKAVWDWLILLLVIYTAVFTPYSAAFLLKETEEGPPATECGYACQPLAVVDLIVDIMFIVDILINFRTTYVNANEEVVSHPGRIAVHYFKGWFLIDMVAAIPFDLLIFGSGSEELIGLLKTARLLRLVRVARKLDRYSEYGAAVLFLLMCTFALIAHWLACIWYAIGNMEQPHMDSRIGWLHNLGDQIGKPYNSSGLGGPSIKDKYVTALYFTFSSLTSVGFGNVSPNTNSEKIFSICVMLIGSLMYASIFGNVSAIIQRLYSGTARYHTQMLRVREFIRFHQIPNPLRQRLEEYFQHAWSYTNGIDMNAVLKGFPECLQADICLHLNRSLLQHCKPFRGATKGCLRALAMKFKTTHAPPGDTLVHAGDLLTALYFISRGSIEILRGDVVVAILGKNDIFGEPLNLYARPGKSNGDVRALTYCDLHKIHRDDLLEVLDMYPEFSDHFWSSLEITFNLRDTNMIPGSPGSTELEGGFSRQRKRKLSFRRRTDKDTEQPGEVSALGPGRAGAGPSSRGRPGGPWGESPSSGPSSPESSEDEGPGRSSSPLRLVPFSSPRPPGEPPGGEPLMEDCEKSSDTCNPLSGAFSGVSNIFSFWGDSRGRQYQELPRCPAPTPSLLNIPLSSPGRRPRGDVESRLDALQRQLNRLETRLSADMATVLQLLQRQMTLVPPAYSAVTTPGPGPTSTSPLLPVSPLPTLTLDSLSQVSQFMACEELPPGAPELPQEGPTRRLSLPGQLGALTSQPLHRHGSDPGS
Sequence of Thyrotropin-releasing hormone receptor (Homo sapiens) (P34981 whole entry, looked up): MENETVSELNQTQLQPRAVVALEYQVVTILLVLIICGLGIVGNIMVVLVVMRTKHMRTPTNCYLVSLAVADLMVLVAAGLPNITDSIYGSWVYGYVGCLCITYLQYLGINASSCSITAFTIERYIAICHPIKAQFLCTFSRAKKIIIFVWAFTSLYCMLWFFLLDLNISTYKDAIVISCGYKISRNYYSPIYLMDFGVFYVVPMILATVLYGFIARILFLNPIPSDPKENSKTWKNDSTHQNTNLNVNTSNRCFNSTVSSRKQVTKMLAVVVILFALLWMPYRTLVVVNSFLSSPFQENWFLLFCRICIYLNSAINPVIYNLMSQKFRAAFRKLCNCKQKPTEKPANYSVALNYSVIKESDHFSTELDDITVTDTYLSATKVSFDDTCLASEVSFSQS
Sequence of Cytochrome P450 1A2 (Homo sapiens) (P05177 whole entry, looked up): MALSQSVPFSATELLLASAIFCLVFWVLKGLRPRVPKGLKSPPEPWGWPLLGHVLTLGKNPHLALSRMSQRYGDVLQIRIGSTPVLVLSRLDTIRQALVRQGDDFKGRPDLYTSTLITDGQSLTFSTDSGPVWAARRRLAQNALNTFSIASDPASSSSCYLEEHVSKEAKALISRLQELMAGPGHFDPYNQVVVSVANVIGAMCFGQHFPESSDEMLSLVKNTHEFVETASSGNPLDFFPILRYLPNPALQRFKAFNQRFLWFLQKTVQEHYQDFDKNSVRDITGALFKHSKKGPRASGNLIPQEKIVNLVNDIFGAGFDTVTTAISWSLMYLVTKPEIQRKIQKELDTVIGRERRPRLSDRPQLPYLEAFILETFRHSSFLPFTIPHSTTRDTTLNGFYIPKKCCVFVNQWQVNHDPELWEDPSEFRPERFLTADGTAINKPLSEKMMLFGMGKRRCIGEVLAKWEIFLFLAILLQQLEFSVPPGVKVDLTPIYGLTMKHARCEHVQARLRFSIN
Sequence of Cytochrome P450 3A4 (Homo sapiens) (P08684 whole entry, looked up): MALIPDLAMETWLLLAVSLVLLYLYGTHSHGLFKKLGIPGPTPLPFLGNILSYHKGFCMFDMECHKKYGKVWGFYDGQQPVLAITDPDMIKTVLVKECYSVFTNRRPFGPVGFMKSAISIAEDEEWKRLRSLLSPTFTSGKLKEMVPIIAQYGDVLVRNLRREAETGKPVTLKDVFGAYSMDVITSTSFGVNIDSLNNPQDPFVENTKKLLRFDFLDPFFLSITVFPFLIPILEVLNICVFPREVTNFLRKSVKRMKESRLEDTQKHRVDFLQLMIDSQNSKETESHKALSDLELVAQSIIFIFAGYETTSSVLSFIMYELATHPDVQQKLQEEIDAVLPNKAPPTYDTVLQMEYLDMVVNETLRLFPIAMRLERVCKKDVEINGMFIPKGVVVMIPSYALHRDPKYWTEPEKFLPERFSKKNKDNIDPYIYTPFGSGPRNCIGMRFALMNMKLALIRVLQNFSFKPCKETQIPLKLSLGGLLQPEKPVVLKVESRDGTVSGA
Sequence of Nuclear receptor subfamily 1 group I member 2 (Homo sapiens) (O75469 whole entry, looked up): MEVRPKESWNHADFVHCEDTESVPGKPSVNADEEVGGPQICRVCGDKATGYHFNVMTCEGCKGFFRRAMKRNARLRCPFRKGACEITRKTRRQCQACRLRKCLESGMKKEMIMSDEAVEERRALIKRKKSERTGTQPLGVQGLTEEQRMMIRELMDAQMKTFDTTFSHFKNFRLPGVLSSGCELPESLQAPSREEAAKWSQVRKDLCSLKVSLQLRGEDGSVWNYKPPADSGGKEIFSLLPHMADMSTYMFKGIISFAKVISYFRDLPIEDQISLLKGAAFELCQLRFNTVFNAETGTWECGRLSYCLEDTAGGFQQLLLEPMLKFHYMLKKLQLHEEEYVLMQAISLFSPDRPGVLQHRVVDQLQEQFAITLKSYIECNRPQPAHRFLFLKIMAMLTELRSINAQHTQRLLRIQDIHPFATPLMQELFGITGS
Sequence of Nuclear receptor subfamily 1 group I member 2 (Rattus norvegicus) (Q9R1A7 whole entry, looked up): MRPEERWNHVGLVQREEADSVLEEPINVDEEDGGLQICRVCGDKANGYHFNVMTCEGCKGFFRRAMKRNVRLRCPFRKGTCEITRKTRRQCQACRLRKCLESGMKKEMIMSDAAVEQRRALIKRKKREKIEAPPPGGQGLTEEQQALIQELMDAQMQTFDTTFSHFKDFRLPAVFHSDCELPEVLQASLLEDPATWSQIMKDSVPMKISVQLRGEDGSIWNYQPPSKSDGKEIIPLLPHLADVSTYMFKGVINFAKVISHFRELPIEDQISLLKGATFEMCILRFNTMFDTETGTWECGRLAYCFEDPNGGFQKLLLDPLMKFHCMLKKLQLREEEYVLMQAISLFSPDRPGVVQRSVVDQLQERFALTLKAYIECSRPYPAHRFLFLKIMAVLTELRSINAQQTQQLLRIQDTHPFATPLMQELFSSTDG
Sequence of Cytochrome P450 2C9 (Homo sapiens) (P11712 whole entry, looked up): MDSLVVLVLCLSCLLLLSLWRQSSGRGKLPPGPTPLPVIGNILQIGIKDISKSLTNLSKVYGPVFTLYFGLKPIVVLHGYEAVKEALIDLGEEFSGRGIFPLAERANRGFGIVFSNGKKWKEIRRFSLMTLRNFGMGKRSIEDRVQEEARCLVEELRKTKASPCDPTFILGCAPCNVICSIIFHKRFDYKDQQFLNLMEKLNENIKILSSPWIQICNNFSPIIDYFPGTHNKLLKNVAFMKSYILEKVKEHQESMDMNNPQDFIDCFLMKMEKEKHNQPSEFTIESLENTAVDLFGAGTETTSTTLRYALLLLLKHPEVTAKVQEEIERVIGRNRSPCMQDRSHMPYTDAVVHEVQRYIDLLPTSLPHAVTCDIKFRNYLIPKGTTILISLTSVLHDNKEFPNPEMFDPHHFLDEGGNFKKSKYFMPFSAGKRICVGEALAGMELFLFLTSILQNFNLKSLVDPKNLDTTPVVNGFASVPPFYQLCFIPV
Sequence of Cytochrome P450 2D6 (Homo sapiens) (P10635 whole entry, looked up): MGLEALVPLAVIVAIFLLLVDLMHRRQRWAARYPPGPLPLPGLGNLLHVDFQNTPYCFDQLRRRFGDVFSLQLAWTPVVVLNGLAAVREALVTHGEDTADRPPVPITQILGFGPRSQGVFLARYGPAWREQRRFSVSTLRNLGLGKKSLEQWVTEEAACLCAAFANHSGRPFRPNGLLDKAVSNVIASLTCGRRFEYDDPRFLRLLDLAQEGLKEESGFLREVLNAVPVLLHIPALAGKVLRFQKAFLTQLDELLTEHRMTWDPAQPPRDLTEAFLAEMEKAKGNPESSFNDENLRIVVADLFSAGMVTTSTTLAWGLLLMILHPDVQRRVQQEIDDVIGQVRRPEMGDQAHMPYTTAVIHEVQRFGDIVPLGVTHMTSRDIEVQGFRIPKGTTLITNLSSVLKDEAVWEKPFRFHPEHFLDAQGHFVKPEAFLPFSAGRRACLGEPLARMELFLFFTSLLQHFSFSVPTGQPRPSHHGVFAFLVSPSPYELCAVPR

| Compound | outcome [1] | Potency [2] | outcome [3] | Potency [4] | outcome [5] | Potency [6] | max activation [7] [%] | outcome [8] | Potency [9] | Potency [10] | Potency [11] | Potency [12] | Potency [13] | Potency [14] | outcome [15] | outcome [16] | Potency [17] | Potency [18] | outcome [19] | outcome [20] |
| --- | --- | --- | --- | --- | --- | --- | --- | --- | --- | --- | --- | --- | --- | --- | --- | --- | --- | --- | --- | --- |
| COc1cc2c3cc1Oc1cc(ccc1O)C[C@@H]1c4c(cc(OC)c(O)c4Oc4ccc(cc4)C[C@@H]3N(C)CC2)CC[N+]1(C)C | inactive | inactive | inactive | inactive | inactive | inactive | -3.43 | inactive | inactive | inactive | inactive | inactive | inactive | inactive | – | – | – | – | – | – |
| CCCOCCOCCOCCO | inactive | inactive | inactive | inactive | inactive | – | – | – | – | – | inactive | – | inactive | inactive | inactive | inactive | inactive | inactive | – | – |
| NS(=O)(=O)c1cc2c(cc1Cl)NC(C(Cl)Cl)NS2(=O)=O (configuration not stated) | inactive | inactive | – | inactive | inactive | inactive | 3.75 | inactive | inactive | – | – | – | inactive | inactive | inactive | inactive | inactive | inactive | – | – |
| CCCCOC(=O)C(=O)OCCCC | inactive | inactive | inactive | inactive | inactive | inactive | – | – | – | – | inactive | inactive | inactive | inactive | inactive | inactive | inactive | inactive | – | – |
| CCCCCCCCCCCCC1CO1 (configuration not stated) | inactive | inactive | inactive | – | inactive | – | – | – | – | inactive | inactive | inactive | inactive | inactive | inactive | – | inactive | – | inactive | – |
| COC(OC)C(C)c1ccccc1 (configuration not stated) | inactive | inactive | inactive | inactive | inactive | – | – | – | – | inactive | – | – | inactive | inactive | inactive | inactive | inactive | – | – | – |
| Nc1ccnc(=O)[nH]1 | – | inactive | – | inactive | inactive | – | – | – | – | inactive | inactive | – | inactive | inactive | inactive | inactive | inactive | inactive | – | inactive |
| CC(C)COC(=O)/C=C/c1ccccc1 | inactive | inactive | inactive | inactive | inactive | inactive | – | – | – | inactive | – | 28.3 µM (active) | – | inactive | inactive | – | inactive | – | – | – |
| CCCOC(=O)CCCCC(=O)OCCC | inactive | inactive | inactive | inactive | inactive | inactive | – | – | – | – | 20 µM (active) | 22.4 µM (active) | inactive | inactive | inactive | – | inactive | 20 µM (active) | – | – |
| Cc1cc(C)cc([N+](=O)[O-])c1 | inactive | inactive | inactive | inactive | inactive | inactive | – | – | – | – | inactive | inactive | inactive | inactive | inactive | – | inactive | inactive | – | – |
| O=C(O)C(=O)Nc1cccc(-c2nn[nH]n2)c1 | inactive | inactive | inactive | inactive | inactive | inactive | – | – | – | inactive | inactive | inactive | inactive | inactive | inactive | – | inactive | inactive | – | – |
| CC(=O)Nc1ccc(C)cc1 | inactive | inactive | inactive | inactive | inactive | inactive | – | – | – | inactive | – | – | inactive | inactive | – | – | inactive | inactive | inactive | – |
| Cn1c(=O)c2c(ncn2CC2OCCO2)n(C)c1=O | inactive | inactive | inactive | inactive | inactive | inactive | 6.17 | inactive | inactive | inactive | – | – | inactive | inactive | inactive | inactive | inactive | inactive | – | – |
| Cc1ccc2c(c1)c1c3n2CCNC3CCC1 (configuration not stated) | inactive | – | – | inactive | inactive | – | -0.806 | – | – | – | – | – | inactive | – | inactive | inactive | – | – | inactive | – |
| CC(C)(C)NCCO | inactive | inactive | inactive | inactive | inactive | inactive | – | – | – | inactive | inactive | 39.9 µM (active) | inactive | inactive | inactive | inactive | inactive | inactive | – | – |
| CNC(=O)C(c1ccccc1)c1ccccc1 | – | inactive | inactive | – | inactive | inactive | – | – | – | inactive | 20 µM (active) | – | inactive | inactive | – | – | – | – | – | – |
| Cc1ccccc1N1CCN(CCc2nnc3n2CCCC3)CC1 | inactive | inactive | inactive | inactive | inactive | – | – | – | – | 13.8 µM (active) | inactive | – | inactive | inactive | inactive | – | inactive | – | inactive | – |
| CCOC(=O)CCc1ccccc1 | inactive | inactive | – | inactive | inactive | inactive | – | – | – | inactive | – | – | inactive | inactive | inactive | – | inactive | inactive | – | – |
